From PubChem BioAssay (NCI) come the findings set out here.

Values joined by “and” are separate entries in the source; they are usually repeats but may differ in a detail not shown here. Equal entries are not always repeated. About 83,000 compounds went through this panel and 20% of them were active in at least one assay; those are over-represented in the sample as a whole.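 For each line, cells grew in 96-well plates with the test compound present at a single concentration for 48 hours.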 Active and inactive are the calls of the source. The calls were made as follows: active = growth percent below 10; inactive = the rest.

In this test the test system is MDA-MB-468 breast. In words: NCI-60 one-dose screen, 48 h (100 = growth as untreated, 0 = no growth, -100 = all killed). The note with it: 10 µM unless noted.
As to `CCCCN(CCCC)CCCNc1c2c(nc3ccc(Cl)cc13)CCCC2`, the growth was 114% (inactive).
For `Nc1nc(N)c2c(n1)NC(c1ccc(Cl)cc1)CC(c1cccc(Nc3ccncc3)c1)=N2` (stereo not given), the growth is 57.4% (inactive).
As for `Clc1nc2ccccc2cc1Cn1nnc(Cc2ccccc2)n1`, the figure is 11.1% (inactive); as for `COC(=O)CCC/C=C\C[C@H]1C=CC(=O)/C1=C/C[C@@H](O)C/C=C\CC(F)(F)F`, -6.29% (active); as for `COC(=O)[C@@H](OC)[C@@H]1Cc2cc3cc(OC4CC(OC5CC(O)C(O)C(C)O5)C(O)C(C)O4)c(C)c(O)c3c(O)c2C(=O)[C@H]1OC1CC(OC2CC(OC3CC(C)(O)C(O)C(C)O3)C(O)C(C)O2)C(O)C(C)O1` (stereo not given in full), -45.6% (active).
The figure for `Cn1cnc([N+](=O)[O-])c1S(=O)(=O)Oc1cccc2ccccc12` is 58.9% (inactive); for `COc1cc(C2N=C(NNc3ccccc3)NC(C)=C2C(C)=O)ccc1O` (stereo not given) it is 93.3% (inactive); for `C=C1C(=O)O[C@H]2[C@H]1CC/C(COC(=O)CSCCSCC(=O)OC/C1=C/CC[C@@]3(C)O[C@H]3[C@H]3OC(=O)C(=C)[C@@H]3CC1)=C\CC[C@@]1(C)O[C@@H]21` it is -44.7% (active).
The figure for `C=C1c2c(C)nn(-c3ccc(OC)cc3)c2N(C)C23C[C@@H]1C1(C)c4c(C)nn(-c5ccc(OC)cc5)c4N(C)C(C)(C[C@H]12)C3` (stereo not given in full) is 31.9% (inactive); for `COc1ccc(-c2c(N)n[nH]c2-c2cc(OC)c3c(c2)OCCO3)cc1` it is 71.7% (inactive); for `N=c1c2ccccc2nc2n1CCCCC2` it is 103% (inactive).
Regarding `C=CCn1c(SCC(=O)Nc2ccc(C(=O)/C=C/c3ccc(Cl)cc3)cc2)nnc1-c1cc(-c2ccc(S(N)(=O)=O)cc2)nc2ccccc12`, the growth was 90.2% (inactive).
As for `Cc1nc2ccccc2c(/C=C/c2ccc(F)cc2)c1C(N)=O`, the figure is 107% (inactive).
With `Nc1nc(-c2cc3c(cc2Cl)NC(=O)/C3=C/c2ccccc2)cs1`, the growth is 33.7% (inactive).
As for `CCCc1n(Cc2ccc3ccccc3c2)cc[n+]1Cc1ccc2ccccc2c1`, the figure is -45.4% (active); as for `COc1ccc(-c2cc(-c3cc(OC)ccc3OC)[nH]c(=O)c2C#N)cc1`, 37.9% (inactive).
Turning to `CCc1ccc2c(c1)N(CCO)C1=C(C(=O)OC1)C2c1cc(OC)c(OC)c(OC)c1` (stereo not given), the growth was 2.83% (active).
With `C[C@@H]1CCC[C@H]1CC(N)C(=O)O` (stereo not given in full), the growth was 92.8% (inactive).
On to `Cc1[nH]nc(C(N)=O)c1[N+](=O)[O-]`, for which the growth was 85.5% (inactive).
For `Cc1cccc(N=NC(=S)NNc2cccc(C)c2)c1`, the growth is 116% (inactive).
On to `N=S(=O)(NC(=O)c1ccc(Cl)cc1Cl)c1ccc(Br)s1` (stereo not given), for which the growth was 92.8% (inactive).
For `CC(=O)Oc1ccc(/C=N/NC(N)=S)nc1`, the growth was -13.9% (active).
The figure for `COc1ccc2c(ccc[n+]2C)c1` is 81.5% (inactive); for `Cc1ccc(/C=C(\C#N)c2cc3ccccc3n2C)cc1` it is 23.6% (inactive); for `CC(C)Oc1ccc2cc(-c3nn(CC4CCNCC4)c4ncnc(N)c34)ccc2c1` it is 84.8% (inactive) and -20% (active).
In the case of `CN(C)c1ccc(-c2cc(-c3cccc(NS(C)(=O)=O)c3)nc(N)c2C#N)cc1`, the growth is -20.1% (active).
As for `COc1c(Cl)cc(Cl)c2ccc(C=C3C(=O)N(C)C(=O)N(C)C3=O)nc12`, the figure is 107% (inactive).
For the molecule `O=C(NCCCNS(=O)(=O)c1ccc(Cl)cc1)Nc1ccc(-n2cc(-c3ccncc3)c(-c3ccc(Cl)c(O)c3)n2)cc1`, the growth was 47.6% (inactive).
In the case of `CCCCN(CCCC)CCCCCCCCCCO`, the growth was 99.8% (inactive).
`COc1ccccc1CNCCCN1C(=O)c2ccc3c4c(ccc(c24)C1=O)C(=O)N(CCCNCCCCNCCCN)C3=O`: the growth is -84.5% (active).
As for `CC1(C)CNC(=O)N1`, the figure is 98.2% (inactive); as for `CC[C@H](Nc1ncnc2nc[nH]c12)c1nc2cccc(F)c2c(=O)n1-c1ccccc1`, 3.98% (active).
As for `CC(=NCc1ccccc1)c1ccc(O)cc1O`, the figure is 118% (inactive); as for `Cc1scc2c1N(C(=O)CN1CCN(C)CC1)c1ccccc1NC2=O`, 101% (inactive).
Regarding `O=CNc1ccc2c(c1)Cc1cccc(NC=O)c1-2`, the growth is 14.5% (inactive).
The figure for `COc1cc(CNC(=O)CCCC/C=C/C(C)C)ccc1OCc1cn(-c2ccc([N+](=O)[O-])cc2)nn1` is 77.4% (inactive); for `CCOC(=O)Nc1ccc(-c2nc(-c3cccc(OC)c3)c(-c3ccnc(Br)c3)[nH]2)cc1` it is 25.9% (inactive).
The figure for `COc1ccc(Nc2ccnc(N3CCN(c4ccnc5cc(Cl)ccc45)CC3)n2)cc1` is -16% (active); for `CCOC(=O)c1cc2c(n(C)c1=O)-c1cnn(-c3ccc(OC)cc3)c1CC2` it is 93.2% (inactive); for `CC1(C)C(=O)/C(=C\c2cccnc2)C[C@]2(C)[C@H]3CC[C@@H]4[C@H]5[C@H](C(=O)/C=C/c6cccnc6)CC[C@]5(C(=O)O)CC[C@@]4(C)[C@]3(C)CC[C@@H]12` it is -46.4% [100 µM] (active).
